This is an account of results in PubChem BioAssay (EPA / NIEHS).

Inconclusive results are not listed. Activity calls are given as the source filed them. The calls were made as follows: active = hit-call score of the fitted dose curve at least 0.9, where 1 is the maximum; inconclusive = response in the unintended direction; inactive = score below 0.9.

Glycogen synthase kinase-3 beta (Homo sapiens), sequence (P49841 whole entry, looked up): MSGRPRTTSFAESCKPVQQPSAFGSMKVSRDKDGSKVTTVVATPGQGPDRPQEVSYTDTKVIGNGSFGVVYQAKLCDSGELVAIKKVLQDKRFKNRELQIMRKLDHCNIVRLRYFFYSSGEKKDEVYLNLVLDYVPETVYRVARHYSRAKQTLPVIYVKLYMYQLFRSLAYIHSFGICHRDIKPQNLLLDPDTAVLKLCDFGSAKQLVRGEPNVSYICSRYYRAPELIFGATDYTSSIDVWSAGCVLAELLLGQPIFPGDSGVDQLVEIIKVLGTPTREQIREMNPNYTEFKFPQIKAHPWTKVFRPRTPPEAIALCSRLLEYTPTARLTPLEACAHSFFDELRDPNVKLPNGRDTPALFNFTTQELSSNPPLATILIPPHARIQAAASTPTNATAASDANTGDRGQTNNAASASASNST

This experiment has as its target Glycogen synthase kinase-3 beta (Homo sapiens) (UniProt P49841). Kind of experiment: NVS_ENZ_hGSK3b: NovaScreen (NVS) Enzymatic Assay for human Glycogen Synthase Kinase-3 beta (GSK3b) (AID 2283165). As for the experimental part:
NVS_ENZ_hGSK3b is a biochemical, single-readout assay that uses extracted gene-proteins in a cell-free assay. Measurements were taken 1 hour after chemical dosing in a 384-well plate.NVS_ENZ_hGSK3b is one of one assay component(s) measured or calculated from the NVS_ENZ_hGSK3b assay. It is designed to make measurements of enzyme activity, a form of enzyme reporter, as detected with fluorescence intensity signals by Fluorescence and electrophoretic mobility shift technology.Data from the assay component NVS_ENZ_hGSK3b was analyzed into 1 assay endpoint. This assay endpoint, NVS_ENZ_hGSK3b, was analyzed in the positive analysis fitting direction relative to DMSO as the negative control and baseline of activity. Using a type of enzyme reporter, loss-of-signal activity can be used to understand changes in the enzymatic activity as they relate to the gene GSK3B. Furthermore, this assay endpoint can be referred to as a primary readout, because this assay has produced multiple assay endpoints where this one serves a enzymatic activity function. To generalize the intended target to other relatable targets, this assay endpoint is annotated to the kinase intended target family, where the subfamily is serine/threonine kinase.
Binding assays used specific radioligands (tritiated, iodinated) with non-radioactive competitive displacement ligands in agonist or antagonist protocols (as indicated) and various reference compounds and inhibitors to titrate specific binding to receptors and transporters. Most enzyme assays (CYPs, kinases, phosphatases, proteases, HDACs) used recombinant protein and specific substrates (fluorescence mostly, some colorimetric and radioactive) and inhibitors, followed by a biochemical separation of substrate and product. All assays for the biochemical HTS were initially run in duplicate at a single concentration (10 uM for CYP450 assays and 25 uM for all others). Assay-chemical combinations meeting a pre-defined threshold (e.g., 30% inhibition and other criteria defined below) were then run in singleton concentration-response format with maximum concentration of 20 uM for CYPs and 50 uM for all others. Each assay was run with positive and negative controls, and concurrent controls on every plate. The follow-up (secondary) screen tested active chemical-pairs in concentration series, as well as a few additional assays not tested in the primary screen, some selected negative inactives, and several cases re-run in the concentration series for confirmatory purposes.
As for `CCCCCCCCC(=O)O`, the molecule was called inactive.
On the same count and under the same terms, then `CC(C)(C)c1cc(C(C)(C)C)c(O)c(C(C)(C)C)c1`, with “inactive”.
Consider `CCCCCCCCCCCCc1ccccc1S(=O)(=O)O`, for which the AC50 is 14.2 µM (active).
In the case of `Cc1oc(-c2ccccc2)nc1CCOc1ccc(C[C@H](Nc2ccccc2C(=O)c2ccccc2)C(=O)O)cc1`, the molecule was called inactive.
Same read-out and setting: the value for `ClC1=C(Cl)C(Cl)(Cl)C(Cl)=C1Cl` was “inactive”; that for `O=[N+]([O-])c1ccc(O)cc1` was “inactive”; that for `COCC(C)OCC(C)O` (stereo not given) was “inactive”.
With `O=c1c(-c2ccc(O)cc2)coc2cc(O)ccc12`, the molecule was classed as inactive.
Still for that read-out and setting: then `Cc1cc(CCN2CCN(c3nsc4ccccc34)CC2)cc2c1NC(=O)CC2(C)C`, with “inactive”; and `N#C[C@@H]1CC(F)(F)CN1C(=O)CNC1CC2CCC(C1)N2c1ncccn1` (stereo not given in full), with “inactive”.
Still for that read-out and setting: the value for `CCOC(=O)CC(O)(CC(=O)OCC)C(=O)OCC` was “inactive”; that for `O=C(O)Cc1cc(I)c(Oc2cc(I)c(O)c(I)c2)c(I)c1` was “inactive”; that for `Oc1cccc(O)c1` was “inactive”.
For `CC(C)(C)c1ccc(O)c(C(C)(C)C)c1`, the molecule was classed as inactive.
`CCCCCCCCOC(=O)CCCCCCCCC(=O)OCCCCCCCC`: the molecule was classed as inactive.

As usually defined, the AC50 is the concentration at which the activity in the assay is half-maximal.
